Data taken from PubChem BioAssay (NCATS).
Records with an inconclusive call do not appear. Where a call stands in place of a potency, no number is given. Calls of active or inactive are those of the source. Unless noted, the call rests on the fitted dose curve; in most records, active means well fitted curve in the direction sought with a large enough effect; inconclusive means small, poorly fitted or top-dose-only effect, or another doubt; inactive means no such curve, though single readings can be large or run the other way.

Tested on: not listed separately
Experiment: qHTS Assay for Modulators of Human Peripheral Myelin Protein 22 (PMP22) Expression/Activity (AID 1967; active means well fitted curve in the direction sought with a large enough effect in the signal ratio; the % refers to the signal ratio)
Settings: Cell-based PMP22 reporter, dual-color luciferase ratio, mouse Pmp22 promoter in mouse Schwann cells; series mostly up to 115 µM
Method in brief: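 Mouse MSC80 Schwann cells carrying Pmp22 promoter–green click beetle luciferase plus EF-alpha–red luciferase control, dosed 24 h at 37 °C. Dual-filter luminescence, overlap-corrected; %Activity from green/red ratio normalised to untreated cells, concentration-response curves fitted.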

For `CN(C)c1nc(N(C)C)nc(N(C)C)n1`, which Potency is on record?
The Potency was “inactive”.

For `NCCS(=O)(=O)O`, which Potency is on record?
The Potency was “inactive”.

Which Potency does the source give for `O=C1N(c2ccccc2)c2ccccc2C1(Cc1ccncc1)Cc1ccncc1` here?
The Potency was “inactive”.

For `NCCc1cnc[nH]1`, which Potency is on record?
Its Potency is “inactive”.

Target: Ferritin light chain (Equus caballus) (UniProt P02791)
Experiment: qHTS Validation Assay for Identification of Novel General Anesthetics (AID 2323); further: potency means the concentration at half of the fitted maximal effect
Settings: horse apoferritin, anesthetic-site fluorescent probe displacement; series mostly up to 76.9 µM
Method in brief: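 Horse-spleen apoferritin (10 uM) in PBS with 50% saturated 1-aminoanthracene; compounds pin-transferred, 10 min at room temperature. Fluorescence read at 380/535 nm, normalized to free 1-AMA and 1-AMA/apoferritin values; four-parameter Hill fit.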

Ferritin light chain (Equus caballus), sequence (P02791 2-175 limits assumed): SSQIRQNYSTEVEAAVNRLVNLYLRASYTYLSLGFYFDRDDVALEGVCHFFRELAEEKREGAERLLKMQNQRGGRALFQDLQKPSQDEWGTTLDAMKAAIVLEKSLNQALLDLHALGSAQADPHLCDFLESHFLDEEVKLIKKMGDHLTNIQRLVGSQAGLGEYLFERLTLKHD

Which Potency does the source give for `N[C@@H](Cc1c[nH]c2ccc(O)cc12)C(=O)O` here?
The Potency was “inactive”.

Which Potency does the source give for `CCOC(=O)Nc1ccc(NCc2ccc(F)cc2)nc1N` here?
The Potency was “inactive”.

Which Potency does the source give for `COc1cc2nc(N3CCN(C(=O)c4ccco4)CC3)nc(N)c2cc1OC` here?
Its Potency is “inactive”.

For `CN1CCC(=C2c3ccccc3C=Cc3ccccc32)CC1`, which Potency is on record?
Its Potency is “inactive”.

Which Potency does the source give for `Nc1c2c(nc3ccccc13)CCCC2` here?
The Potency was “inactive”.

Which Potency does the source give for `Fc1ccc([C@@H]2CCNC[C@H]2COc2ccc3c(c2)OCO3)cc1` here?
The Potency was “inactive”.

With `O=C1c2c(O)ccc(O)c2C(=O)c2c(NCCNCCO)ccc(NCCNCCO)c21` as the molecule, how does the Potency read?
Its Potency is 17.8 µM (active).

With `CCC1(C)CC(=O)NC1=O` (stereo not given) as the molecule, how does the Potency read?
The Potency was “inactive”.

For `CC(C)NCC(O)COc1ccc(CCOCC2CC2)cc1` (stereo not given), which Potency is on record?
The Potency was “inactive”.

Which Potency does the source give for `CN(C)c1nc(N(C)C)nc(N(C)C)n1` here?
The Potency was “inactive”.

With `NCCS(=O)(=O)O` as the molecule, how does the Potency read?
The Potency was “inactive”.

Which Potency does the source give for `CN(C)CCC=C1c2ccccc2C=Cc2ccccc21` here?
Its Potency is “inactive”.

With `Cn1c(=O)c2c(ncn2C)n(C)c1=O` as the molecule, how does the Potency read?
The Potency was “inactive”.

For `CCC1(c2ccccc2)C(=O)NCNC1=O`, which Potency is on record?
The Potency was “inactive”.

Which Potency does the source give for `COc1ccc2[nH]cc(CCNC(C)=O)c2c1` here?
Its Potency is “inactive”.

Which Potency does the source give for `CCCNCC(O)COc1ccccc1C(=O)CCc1ccccc1` (stereo not given) here?
Its Potency is “inactive”.

With `CN1CCC(=C2c3ccccc3CC(=O)c3sccc32)CC1` as the molecule, how does the Potency read?
The Potency was “inactive”.

For `O=C(c1ccc(F)cc1)C1CCN(CCn2c(=O)[nH]c3ccccc3c2=O)CC1`, which Potency is on record?
The Potency was “inactive”.

Which Potency does the source give for `CN1CCN(CCCN2c3ccccc3Sc3ccc(Cl)cc32)CC1` here?
The Potency was “inactive”.

For `CC[N+](CC)(CC)CCOc1cccc(OCC[N+](CC)(CC)CC)c1OCC[N+](CC)(CC)CC`, which Potency is on record?
Its Potency is “inactive”.

For `O=C1N(c2ccccc2)c2ccccc2C1(Cc1ccncc1)Cc1ccncc1`, which Potency is on record?
Its Potency is “inactive”.

For `NC(=O)OCC(COC(N)=O)c1ccccc1`, which Potency is on record?
The Potency was “inactive”.

For `Nc1nc2c(ncn2COC(CO)CO)c(=O)[nH]1`, which Potency is on record?
The Potency was “inactive”.

With `CC(CCc1ccc(O)cc1)NCCc1ccc(O)c(O)c1` (stereo not given) as the molecule, how does the Potency read?
The Potency was “inactive”.

Which Potency does the source give for `COc1ccccc1N1CCN(CC(O)COc2cccc3ccccc23)CC1` (stereo not given) here?
The Potency was “inactive”.

With `Cn1c(=O)c2[nH]cnc2n(C)c1=O` as the molecule, how does the Potency read?
The Potency was “inactive”.

With `NCCc1cnc[nH]1` as the molecule, how does the Potency read?
Its Potency is “inactive”.

With `COc1cc2nc(N3CCN(C(=O)C4COc5ccccc5O4)CC3)nc(N)c2cc1OC` (stereo not given) as the molecule, how does the Potency read?
The Potency was “inactive”.

For `CN(C)CCOC(c1ccccc1)c1ccccc1`, which Potency is on record?
The Potency was “inactive”.

Which Potency does the source give for `NC12CC3CC(CC(C3)C1)C2` here?
Its Potency is “inactive”.

For `Cn1cnc2c1c(=O)[nH]c(=O)n2C`, which Potency is on record?
Its Potency is “inactive”.
